# “And” between values parts separate entries of the source, which are not always exact repeats. Identical values can stand only once. Compounds without any hit were thinned out: in the full panel of roughly 83,000, 20% have a hit.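 A percent growth of 40 corresponds to 60% growth inhibition; 0 means no net growth; -100 means all cells died. Active threshold: below 10.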 The source made the active and inactive calls.
# Test system: MDA-MB-468 breast
# Assay: NCI-60 one-dose screen, 48 h (100 = growth as untreated, 0 = no growth, -100 = all killed)
# Settings: 10 µM unless noted
row,SMILES,growth
1,NC1=CC(=O)c2cccnc2C1=O,-50.8% (active)
2,COc1ccc(C2C=C(c3ccc(Cl)cc3)N=C3SC=C(C)N32)c(Br)c1 (stereo not given),8.58% (active)
3,NC(=S)N/N=C/c1ccc(OCc2ccccc2)cc1,47.3% (inactive)
4,COc1ccc(C(=O)C(CN(C)C)c2ccc(OC)cc2)cc1 (stereo not given),14.2% (inactive)
5,CCOC(=O)c1ccc(N(C=O)CCC(=O)CCl)cc1,40.3% (inactive)
6,Clc1ccc(COc2ccc(Nc3ncnc4onc(-c5ccccc5)c34)cc2)cc1,78.5% (inactive)
7,OCCOCC(F)(F)F,106% (inactive)
8,C#Cc1ccccc1NC(=O)c1sc2nc3c(cc2c1N)CCCCCC3,73.5% (inactive)
9,Nc1nc2ccc([C@@H]3Nc4ccc5[nH]ncc5c4[C@H]4[C@H]5CCC(C5)[C@H]43)cc2s1,-14.4% (active)
10,Oc1ccc(C2OCCO2)c2cccnc12,62.4% (inactive)
11,COc1ccccc1NC(=O)OCC12COCN1COC2,101% (inactive)
12,CCn1cnc(C[C@H](NC(=O)[C@H](CCCCNC(=O)Nc2cc(C(F)(F)F)cc(C(F)(F)F)c2)NC(=O)Nc2cc(C(F)(F)F)cc(C(F)(F)F)c2)C(=O)OC)c1,-21% [100 µM] (active)
13,O=[N+]([O-])c1ccc(/C=C/C2(CCl)OCCO2)cc1,108% (inactive)
14,O=C1CN(Cc2ccc(C(=O)NO)cc2)C(=O)[C@@H](Cc2ccccc2)N1,109% (inactive)
15,Cc1nc2ccccc2n1CC1C(=O)NC(=O)NC1=O,107% (inactive)
16,O=C(/C=C/c1cccs1)Nc1ncc(Cc2ccccc2F)s1,-13.8% (active)
17,Cc1ccc(NC(=O)c2[nH]c(SCCN(C)C)nc2-c2ccc(F)cc2)cc1Nc1ccc2ncn(C)c(=O)c2c1,92.1% (inactive)
18,Cn1c(=O)c2[nH]c(CCCc3nc4c([nH]3)c(=O)n(C)c(=O)n4C)nc2n(C)c1=O,103% (inactive)
19,O=C(Nc1ccccc1N1CCCC1=O)c1oc2ccc(F)cc2c1-c1cnn(-c2ccccc2)c1,51.1% [50 µM] (inactive)
20,COc1cc(OC)c(C(=O)/C=C/c2cccc(C#N)c2)c(OC)c1,-13.8% (active)

row,SMILES,growth
1,N#C/C(=C\c1ccc2c(c1)OCO2)n1nnc2ccccc21,-1.9% (active)
2,COc1nc(N)nc(-n2c(-c3ccc(C)cc3)nc3ccccc32)c1NCc1ccc(C)cc1,98.6% (inactive)
3,O=C(Nc1nc2cccc(-c3ccc(CN4CCS(=O)(=O)CC4)cc3)n2n1)C1CC1,41.5% (inactive)
4,C=CCn1c(C)nc2cc(Nc3nc(N4CCCC4)nc4ccccc34)ccc21,105% (inactive)
5,O=S(=O)(Nc1ccc(OC(F)F)cc1)c1ccc(-c2cnc(C3CC3)o2)cc1,-9.07% (active)
6,CC(=O)Oc1csc(N(C(C)=O)c2cc(C(=O)O)cc(C(=O)O)c2)n1,95.2% (inactive)
7,CCN1CCCC1CNC(=O)c1ncc(-c2ccc(C(F)(F)F)cc2)c(NC2CCCCCC2)n1 (stereo not given),80.8% (inactive)
8,Clc1ccc2c(c1)-c1ccccc1C1=NCCN12,7.52% (active)
9,CNS(=O)(=O)c1ccc(Cl)c(Cl)c1,101% (inactive)
10,O=S(=O)(c1ccc(N/N=C\c2ccccc2Cl)cc1)c1ccc(N/N=C/c2ccccc2Cl)cc1,91.5% (inactive)
11,ON=C1CCCCCCCC1,102% (inactive) and 107% (inactive)
12,CCCC(O)Cn1ncc(C(=O)OCC)c1NC(=O)NCc1cccc(C(F)(F)F)c1 (stereo not given),79.3% (inactive)
13,Cc1c(Cl)cccc1NC(=O)c1sc2nc3c(cc2c1N)C(=O)CCC3,48.6% (inactive)
14,Cc1nn(-c2ccc(Cl)cc2)c(=O)n1CCN1CCOCC1,90.3% (inactive)
15,O=C1/C(=N\c2cc(=O)[nH]n2S(=O)(=O)c2ccccc2)Nc2ccccc21,106% (inactive)
16,CCCCCCCCCCCC[n+]1ccccc1 (tested in a mixture with another compound),-37.6% (active)
17,O=C1NC(=O)C(c2ccccc2)(c2ccccc2)N1Cc1cn(-c2c3ccccc3nc3ccccc23)nn1,38.2% (inactive)
18,CC(=O)Oc1ccccc1C(=O)N=C1[Se]CCN1C(=O)c1ccccc1OC(C)=O,-25.6% (active)
19,COc1ccc(-c2cc(-c3nnc(SCC(=O)Nc4ccc(/C(C)=N\O)cc4)o3)c3ccccc3n2)cc1,106% (inactive)
20,CCCCCCC(CCCC)COC(=O)c1ccc(Cl)cc1 (stereo not given),96.2% (inactive)

# — PubChem BioAssay (NCI)
